According to PubChem BioAssay AID1851 (National Center for Advancing Translational Sciences (NCATS), 2009):
About 2,600 (16%) of roughly 16,000 compounds were called active. About 20% were inconclusive and are not listed. A selection follows. Values without a mark were called inactive. Calls follow the shape of the dose curve; as a rule, active = well fitted curve in the direction sought with a large enough effect; inconclusive = small, poorly fitted or top-dose-only effect, or effect the other way; inactive = no such curve, though single readings can be large or run the other way.

Each molecule was assayed against Cytochrome P450 2D6 (Homo sapiens) (UniProt P10635) (assay: Cytochrome panel assay with activity outcomes). Settings: recombinant CYP, pro-luciferin dealkylation, luminescence, p450-cyp2d6; series mostly up to 57.1 µM.
% is scaled to controls: 0 for no effect and ±100 for the full control effect.

Sequence of Cytochrome P450 2D6 (Homo sapiens) (P10635 whole entry, looked up): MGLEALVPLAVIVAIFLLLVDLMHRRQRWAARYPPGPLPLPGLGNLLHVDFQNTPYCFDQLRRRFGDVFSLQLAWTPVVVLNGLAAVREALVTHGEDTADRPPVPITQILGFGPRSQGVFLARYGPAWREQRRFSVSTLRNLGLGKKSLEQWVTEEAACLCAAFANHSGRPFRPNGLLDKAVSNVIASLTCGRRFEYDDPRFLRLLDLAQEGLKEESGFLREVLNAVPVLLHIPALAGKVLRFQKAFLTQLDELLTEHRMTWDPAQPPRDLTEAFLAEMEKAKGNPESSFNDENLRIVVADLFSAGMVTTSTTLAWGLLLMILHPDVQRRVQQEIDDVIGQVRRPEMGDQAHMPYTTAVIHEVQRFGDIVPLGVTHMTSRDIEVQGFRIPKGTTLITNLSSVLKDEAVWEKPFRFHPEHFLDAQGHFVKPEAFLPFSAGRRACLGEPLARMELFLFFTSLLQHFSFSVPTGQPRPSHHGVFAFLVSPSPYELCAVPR

`O=C1C(=O)N(c2cccc(Cl)c2)C(c2ccccc2[N+](=O)[O-])/C1=C(\O)c1ccccc1` (configuration not stated) was tested. Which AC50 did it give?
Its AC50 is “inactive”.

For `COc1ccccc1NC(=O)Nc1nc(-c2cccnc2)nc2ccccc12`, which AC50 is on record?
The AC50 was “inactive”.

`Cc1ncc([N+](=O)[O-])n1CC(=O)NCc1ccccc1` was tested. Which AC50 did it give?
The AC50 was “inactive”.

With `CCCCc1ccc(NC(=S)NCc2cccs2)cc1` as the molecule, how does the AC50 read?
The AC50 was 4.47 µM (active).

How did the AC50 turn out when `CC(C)c1ccc(-c2nnn(CCC(=O)O)n2)cc1` was run?
The AC50 was “inactive”.

With `CCCOc1cc(N)ccc1C(=O)OCCN(CC)CC` as the molecule, how does the AC50 read?
Its AC50 is 2 µM (active).

`Cc1cnc(CNc2cc(-c3ccccc3C(F)(F)F)ncn2)cn1` was tested. Which AC50 did it give?
The AC50 was “inactive”.

`CCOC(=O)CCN1C(=O)[C@H]2[C@@H]3[C@H](O)[C@H](O)CC(=O)[C@H]3CC[C@H]2C1=O` was tested. Which activity, negative = inhibition did it give?
The activity, negative = inhibition was -6.39% [at 11.4 µM].

For `COC(=O)[C@@]1(Cc2ccc(OC)cc2)[C@@H]2[C@@H](CC(=O)[C@H]2CC(=O)C(=O)N2CCCC2)CN1C(=O)c1ccccc1`, which AC50 is on record?
The AC50 was “inactive”.

How did the activity, negative = inhibition turn out when `CSc1cccc(NC(=O)OC2CCCCCCCCCCC2)c1` was run?
The activity, negative = inhibition was 10.7% [at 11.4 µM].

Which AC50 does the source give for `O=C1CC(=O)N(CCc2ccc(F)cc2)C(=O)N1` here?
The AC50 was “inactive”.

How did the AC50 turn out when `CC(C)NC(=O)N1CCC2(CC1)CCN(C(=O)c1cc(C(F)(F)F)cc(C(F)(F)F)c1)CC2` was run?
Its AC50 is “inactive”.

For `CCn1c(=O)[nH]c2ccccc21`, which AC50 is on record?
The AC50 was “inactive”.

With `Cc1cccc(C)c1NC(=O)Nc1ccc(S(N)(=O)=O)cc1` as the molecule, how does the activity, negative = inhibition read?
Its activity, negative = inhibition is -10.2% [at 11.4 µM].

For `COC(=O)c1ccc(Oc2nc(N(C)C)nc(N3CCOCC3)n2)cc1`, which AC50 is on record?
The AC50 was “inactive”.

How did the activity, negative = inhibition turn out when `Nc1ccc(N=Nc2ccc(-c3ccc(O)cc3)cc2)c2ccc(S(=O)(=O)O)cc12` was run?
The activity, negative = inhibition was 3.2% [at 11.4 µM].

`CN(C)c1ccc(-c2noc(C3CCN(S(=O)(=O)c4cccc(C(=O)O)c4)CC3)n2)cc1` was tested. Which AC50 did it give?
The AC50 was “inactive”.

With `COc1cc(/C=C2\SC(=S)N(Nc3ccccc3)C2=O)cc(OC)c1OC` as the molecule, how does the AC50 read?
The AC50 was “inactive”.

With `CCCCCOC(=O)CSc1nnc(-c2ccccc2)c(=O)[nH]1` as the molecule, how does the AC50 read?
Its AC50 is “inactive”.

Which AC50 does the source give for `Cc1cc(OC(=O)c2ccccc2Br)cc(=O)n1C` here?
The AC50 was “inactive”.

Which AC50 does the source give for `c1ccc(-c2noc(-c3ccc4ccccc4c3)n2)cc1` here?
Its AC50 is “inactive”.

For `CCOC(=O)C1=C(c2ccccc2)N=c2s/c(=C\c3cc(OC)c(OC)c(OC)c3)c(=O)n2C1c1cccs1` (configuration not stated), which AC50 is on record?
The AC50 was “inactive”.

For `CN(C)CCn1nnnc1SCC1=C(C(=O)O)N2C(=O)[C@@H](NC(=O)Cc3csc(N)n3)[C@@H]2SC1`, which activity, negative = inhibition is on record?
Its activity, negative = inhibition is -1.78% [at 25.6 µM].

Which AC50 does the source give for `CN1C(=O)C(CC(=O)Nc2ccc(F)cc2)N(CCCc2ccccc2)C1=S` (configuration not stated) here?
Its AC50 is 2 µM (active).

How did the AC50 turn out when `C/C(=N\NC(=O)c1cccc(F)c1)c1ccc(Br)s1` was run?
Its AC50 is “inactive”.

Which AC50 does the source give for `COC(=O)Cc1c(C)nc2nc(NCc3ccccc3OC)[nH]n2c1=O` here?
The AC50 was “inactive”.

Which AC50 does the source give for `Cc1c(Cl)cccc1NC(=O)CCC(=O)NNC(=O)c1ccco1` here?
Its AC50 is “inactive”.

`Cc1ccc(C)c(N2CCN(C(=O)c3ccc4nc(-c5ccco5)c(-c5ccco5)nc4c3)CC2)c1` was tested. Which AC50 did it give?
The AC50 was 3.16 µM (active).

Which AC50 does the source give for `CC(=O)NCCNc1ncnc2ccc(-c3ccccc3C)cc12` here?
Its AC50 is 20 µM (active).

`OC(CCCN1CCCCC1)(c1ccccc1)c1ccccc1` was tested. Which AC50 did it give?
The AC50 was 0.126 µM (active).

How did the activity, negative = inhibition turn out when `C=C(C)COc1ccc2c(c1)CCC1C2CC[C@]2(C)C(=O)/C(=N/O)CC12` (some centres not stated) was run?
Its activity, negative = inhibition is 14.1% [at 11.4 µM].

How did the activity, negative = inhibition turn out when `C[C@H](c1ccccc1)N1C(=O)[C@H]2[C@@H]3[C@H](O)[C@H](O)CC(=O)[C@H]3CC[C@H]2C1=O` was run?
Its activity, negative = inhibition is 4.75% [at 11.4 µM].

How did the activity, negative = inhibition turn out when `NNC(=O)[C@@H](O)[C@H](O)[C@H](O)CO` was run?
The activity, negative = inhibition was 17.4% [at 11.4 µM].

For `N=c1nc(N2CCCCC2)cc(N)n1O`, which AC50 is on record?
Its AC50 is “inactive”.

For `O=[N+]([O-])c1cccnc1N1CCCCC1`, which AC50 is on record?
The AC50 was “inactive”.

How did the AC50 turn out when `CN(C)CCNC(=S)Nc1cccc(Cl)c1` was run?
The AC50 was “inactive”.

With `Cc1noc(C)c1COc1cccc(C(=O)OCC(=O)N2CC(=O)Nc3ccccc32)c1` as the molecule, how does the AC50 read?
The AC50 was “inactive”.

With `CCCN[C@@H](C)C(=O)Nc1ccccc1C` as the molecule, how does the AC50 read?
Its AC50 is “inactive”.

`CC(C)(C)c1onc(OCP(=O)(O)O)c1C[C@@H](N)C(=O)O` was tested. Which AC50 did it give?
Its AC50 is “inactive”.

`O=C(Nc1ccccc1)c1ccccc1CC[N+](=O)[O-]` was tested. Which AC50 did it give?
Its AC50 is “inactive”.

For `O=C1c2ccccc2C(=O)N1CC(=O)N1c2ccccc2CCc2ccccc21`, which AC50 is on record?
The AC50 was “inactive”.

For `O=C1Nc2cc(Cl)c(Cl)cc2N(O)N1c1ccc(Cl)c(Cl)c1`, which AC50 is on record?
The AC50 was “inactive”.

For `Nc1[nH]c(=S)[nH]c(=O)c1N=Nc1c(Br)cc(S(N)(=O)=O)cc1Br`, which activity, negative = inhibition is on record?
Its activity, negative = inhibition is 7.23% [at 11.4 µM].

`Cc1ccc(C)c(NC(=O)C2CC3c4ccccc4C2c2ccccc23)c1` (configuration not stated) was tested. Which AC50 did it give?
The AC50 was 0.2 µM (active).

With `COc1ccc(CNc2ncnc3ccc(-c4cccc(C#N)c4)cc23)c(OC)c1` as the molecule, how does the AC50 read?
The AC50 was “inactive”.

How did the activity, negative = inhibition turn out when `COc1ccc(-c2nc(N)c3ncn([C@H]4O[C@@H](CO)[C@@H](O)[C@@H]4O)c3n2)cc1` was run?
The activity, negative = inhibition was 1.32% [at 11.4 µM].

Which AC50 does the source give for `COc1ccc(CNc2ccnc(-c3ccc4c(c3)OCO4)n2)c(OC)c1` here?
The AC50 was 10 µM (active).

With `Cc1cccc(Nc2ccccc2C(=O)O)c1C` as the molecule, how does the AC50 read?
The AC50 was “inactive”.

How did the AC50 turn out when `C[C@@]1(C(NC(=O)Cc2ccc(C(F)(F)F)cc2)c2ccc(-c3ccccc3)cc2)C[C@H]1C1CCCCC1` (some centres not stated) was run?
Its AC50 is “inactive”.

`CC(=O)c1cn(CC(=O)Nc2c(C)cccc2C)c2ccccc12` was tested. Which AC50 did it give?
Its AC50 is 7.94 µM (active).

For `O=C(c1ccccc1)c1cc(F)c(N2CCOCC2)cc1Cl`, which AC50 is on record?
The AC50 was “inactive”.

Which AC50 does the source give for `CC(C)C(C(=O)O)N1C(=O)/C(=C/C=C/c2ccco2)SC1=S` (configuration not stated) here?
The AC50 was “inactive”.

Which AC50 does the source give for `CCCN(CCC)C(=O)[C@@H](CCC(=O)O)NC(=O)c1ccccc1` here?
The AC50 was “inactive”.

With `O=C1NCCN1Cc1cccc(Cl)c1` as the molecule, how does the AC50 read?
Its AC50 is “inactive”.

With `Cc1cccc(CS(=O)(=O)Cc2ccc(C(=O)NCc3ccco3)o2)c1` as the molecule, how does the AC50 read?
Its AC50 is “inactive”.

`COc1ccc(NC(=O)/C(=C\c2cc(OC)c(OC)cc2[N+](=O)[O-])NC(=O)c2ccccc2)cc1` was tested. Which AC50 did it give?
The AC50 was “inactive”.

For `COc1ccc(-n2c(=O)c(-c3cccc(C#N)c3)nc3cnc(N4CCNCC4)nc32)cc1`, which AC50 is on record?
Its AC50 is “inactive”.

How did the AC50 turn out when `CN(C)c1ncc2nc(-c3ccc(F)cc3)c(=O)n(C3CC3)c2n1` was run?
The AC50 was “inactive”.

For `CCCc1cc2c(=O)c(-c3ccc4c(c3)OCCO4)coc2cc1OC(=O)c1ccco1`, which AC50 is on record?
The AC50 was “inactive”.

How did the AC50 turn out when `CC(Cc1ccccc1)N/C=C1\CC(=O)NC1=O` (configuration not stated) was run?
Its AC50 is “inactive”.

With `CC[C@@H](CS(=O)(=O)O)[N+](=O)[O-]` as the molecule, how does the activity, negative = inhibition read?
Its activity, negative = inhibition is 2.2% [at 11.4 µM].

For `CCOC(=O)N1CCC(NC(=O)CS(=O)(=O)Cc2nc(-c3cccc(OC)c3)oc2C)CC1`, which AC50 is on record?
Its AC50 is “inactive”.
